The list is not random: actives were taken first. Their share in the collection is about 3.1%.
PREPL inh: PREPL enzyme inhibitors, primary screen, biochemical, fluorescence polarization; Prolyl endopeptidase-like (Homo sapiens), Q4J6C6; recombinant PREPL, fluorescence polarization activity-based probe; inhibition, % at 5.96 µM; 0.68% of 320,000 active; AID 2751, 2010; in the data active means inhibition above about 43%
Target sequence (Q4J6C6 whole entry, looked up): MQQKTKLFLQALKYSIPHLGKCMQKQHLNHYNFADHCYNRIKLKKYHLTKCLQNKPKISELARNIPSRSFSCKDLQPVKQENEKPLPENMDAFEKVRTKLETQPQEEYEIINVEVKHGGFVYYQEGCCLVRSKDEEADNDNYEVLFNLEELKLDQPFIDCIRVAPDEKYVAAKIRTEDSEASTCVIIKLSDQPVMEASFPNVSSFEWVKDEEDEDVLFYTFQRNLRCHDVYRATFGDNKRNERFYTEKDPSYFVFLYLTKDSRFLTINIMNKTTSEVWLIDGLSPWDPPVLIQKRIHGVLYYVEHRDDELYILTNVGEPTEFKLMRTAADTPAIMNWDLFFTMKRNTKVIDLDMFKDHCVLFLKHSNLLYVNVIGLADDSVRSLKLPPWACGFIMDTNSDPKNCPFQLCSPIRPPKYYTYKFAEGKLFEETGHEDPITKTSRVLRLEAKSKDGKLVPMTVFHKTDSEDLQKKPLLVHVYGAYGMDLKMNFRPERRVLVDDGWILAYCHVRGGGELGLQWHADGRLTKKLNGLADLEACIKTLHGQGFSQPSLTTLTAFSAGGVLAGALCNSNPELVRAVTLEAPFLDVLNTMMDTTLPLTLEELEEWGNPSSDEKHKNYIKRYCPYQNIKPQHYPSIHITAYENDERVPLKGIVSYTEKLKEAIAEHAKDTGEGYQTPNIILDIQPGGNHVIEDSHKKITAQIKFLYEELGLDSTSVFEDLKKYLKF
UBC13 inh: UBC13 polyubiquitin chain formation inhibitors, primary screen, biochemical, TR-FRET, uHTS. Ubiquitin-conjugating enzyme E2 N (Homo sapiens), P61088. inhibition, % at 20 µM. 0.47% of 330,000 active. AID 485273, 2010; in the data active means inhibition above about 45%, passing the limit was not always enough
MEKK3 PB1 HTS: modulators of MEKK3-MEK5 PB1 binding, primary screen, biochemical, wildtype MEKK3, multiplex bead flow cytometry, Alexa488-MEK5; bead-based flow cytometry, Alexa488-MEK5 binding to MEKK3; actives lie on both sides; 0 = blocked by unlabeled MEK5, 100 = vehicle; binding response (% of control), % at 10 µM; 1.4% of 290,000 active; AID 1529, 2009;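 active means binding response more than 3 SD above or below the average of its plate-row segment, actives on both sides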;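 further: Alexa488 bead fluorescence after subtracting the streptavidin-only scavenger bead signal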
MEKK2wt PB1 HTS: modulators of MEK5 binding to wildtype MEKK2, primary screen, biochemical, multiplex bead flow cytometry, Alexa488-MEK5; Mitogen-activated protein kinase kinase kinase 2 (Homo sapiens), Q9Y2U5; Alexa488-MEK5 binding to MEKK2 WT; actives lie on both sides; binding response (% of control), % at 10 µM; 1.1% of 290,000 active; AID 1531, 2009; in the data active means binding response below about 67% or above about 130%
ATG4B inh: ATG4B protease inhibitors, primary screen, biochemical, fluorescence, uHTS; Cysteine protease ATG4B (Homo sapiens), Q9Y4P1; ATG4B cleavage of LC3-PLA2, NBD-HPC fluorescence, 1 h; inhibition, % at 8.33 µM; 0.51% of 340,000 active; in the data active means inhibition above about 40%
MEKK2 mut-MEK5: MEK5 binding signal on mutant MEKK2 PB1, primary screen, biochemical, multiplex bead flow cytometry, Alexa488-MEK5; percent response, % at 10 µM; 0.35% of 290,000 active; Alexa488-MEK5 binding to MEKK2 mutant; in the data active means percent response above about 24%, passing the limit was not always enough
MEKK2wt confirm: modulators of MEK5 binding to wildtype MEKK2, confirmation, biochemical, single concentration, multiplex bead flow cytometry. shares compounds with MEKK3 PB1 HTS. Alexa488-MEK5 binding to MEKK2 WT; actives lie on both sides. binding response (% of control), % at 10 µM. 2.4% of 5,900 active. AID 1892, 2009; in the data active means binding response below about 16% or above about 210%; inactive means in between
MEKK2mut confirm: mutant MEKK2 PB1-MEK5 binding signal retest – biochemical, single concentration, multiplex bead flow cytometry, confirmation; percent response, % at 10 µM; 2% of 5,900 active; shares compounds with MEKK3 PB1 HTS; Alexa488-MEK5 binding to MEKK2 mutant; in the data active means percent response mostly above about 71%, no sharp cut-off; inactive means mostly below about 38%;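 further: higher means compound restores mutant binding toward wildtype level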
MEKK3 confirm: MEKK3 wild-type PB1 binding to MEK5, inhibitors, confirmation, biochemical, bead multiplex flow cytometry, single concentration, wildtype. shares compounds with MEKK3 PB1 HTS. Alexa488-MEK5 binding to MEKK3; active compounds read low. binding response (% of control), % at 10 µM. 1.8% of 5,900 active. AID 1894, 2009;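 active means binding response below 72% of control, or above a set upper limit, though filed actives all read lower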;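 further: lower values mean stronger disruption of MEK5 binding to MEKK3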
Hits are given with their value; . = inactive; / = no result shown; [ ] = dose if it differs, or a comment.

SMILES | PREPL inh | UBC13 inh | MEKK3 PB1 HTS | MEKK2wt PB1 HTS | ATG4B inh | MEKK2 mut-MEK5 | MEKK2wt confirm | MEKK2mut confirm | MEKK3 confirm
c1ccc(COc2ccccc2CNc2nn[nH]n2)cc1 | . | . | 67[inhibitor] | . | . | . | . | . | .
CC(=O)c1ccc(NC(=O)CSc2ccc(-c3ccc4c(c3)OCO4)nn2)cc1 | . | . | 130.0 | . | . | . | . | . | .
CC(C)c1ccccc1NC(=S)NC1CCN(Cc2ccccc2)CC1 | . | . | . | 138.0 | . | . | . | . | .
Cc1cccc(C(=O)NCc2nnc(SCC(=O)NC(C)c3ccccc3)n2C)c1 (stereo unspecified) | . | . | . | . | . | . | / | / | /
Clc1ccccc1OCCN1CCC(Cc2ccccc2)CC1 | . | . | . | . | . | . | / | / | /
C=CCn1c(O)c2ccc(C(=O)N=NC(=O)COc3ccccc3F)cc2c1O | . | . | / | / | . | / | / | / | /
CCCCn1c(N)c(N(Cc2ccccc2OC)C(=O)CN2C(=O)NC3(CCCC3)C2=O)c(=O)[nH]c1=O | . | . | / | / | . | / | / | / | /
CCN(CC)S(=O)(=O)c1ccc(OC)c(NC(=O)C(C)Oc2ccc3c(C)cc(=O)oc3c2)c1 (stereo unspecified) | . | . | 145 | . | . | . | . | . | .
Cc1cc(C)n2nc(Nc3ccccc3)cc2n1 | . | . | 81[inhibitor] | . | . | . | . | . | .
COC(=O)c1ccc2c(c1)C(C)(C)C(/C=C/c1ccccc1O)=[N+]2C | . | . | . | -1.0[inhibitor] | . | . | . | . | .
CCCc1cc(=O)[nH]c(SCC(=O)Nc2cccc(S(=O)(=O)N3CCCCC3)c2)n1 | . | . | / | / | . | / | / | / | /
COC(=O)CCC(=O)OC1(C)C(=O)C=C2C=C(C3CC3)N(c3ccccc3)C=C2C1=O (stereo unspecified) | 47 | . | . | . | . | . | / | / | /
COc1ccc(Cl)cc1NC(=O)CCN1C(=O)C2C3C=CC(C4CC34)C2C1=O (stereo unspecified) | . | . | . | . | . | . | / | / | /
CC1(c2nnc(Cc3ccccc3)o2)CC(c2cccc(Cl)c2)=NO1 (stereo unspecified) | . | . | . | . | . | . | / | / | /
CCOc1cc(C(=O)Nc2ccncc2)cc(OCC)c1OCC | . | . | . | . | . | . | / | / | /
COc1ccccc1C(=O)NCCC(=O)NCCCSc1ccccc1 | . | . | / | / | . | / | / | / | /
CN(CCOc1ccc(-c2ccn(S(=O)(=O)c3cccc4ccccc34)n2)cc1)c1ccccn1 | . | . | 1.0[inhibitor] | 2.0[inhibitor] | . | . | . | . | .
CC1CC(=O)C2=C(C1)Nc1ccccc1SC2c1ccc(F)cc1 (stereo unspecified) | . | . | 130 | . | . | . | . | . | .
O=S(=O)(c1ccccc1)c1ncc(C(F)(F)F)cc1Cl | / | . | . | . | . | . | / | / | /
COc1ccc2oc(C(=O)Nc3ccc(S(=O)(=O)N(C)C4CCN(C)CC4)cc3)c(C)c2c1 | . | . | . | 157 | . | . | . | . | .
COc1ccc2ccccc2c1C1NC(=O)NC(C)=C1[N+](=O)[O-] (stereo unspecified) | . | . | . | . | . | . | / | / | /

From PubChem
